PrP UTR inh: inhibition of PrP 5' UTR reporter expression | cell-based PrP 5' UTR mRNA reporter, plate reader | inhibition, % (concentration not given with the values) | 340,000 tested, 0.35% active; in the data active means inhibition above about 52%; further: 0 = median of the neutral control wells
Mtb hypoxia inh: PubChem AID 1159583 | fluorescence inhibition, % (no concentration beside the values) | 300,000 tested, 0.1% active | M. tuberculosis hypoxia-regulated fluorescent reporter, fluorescence; in the data active means fluorescence inhibition mostly above about 23%, no sharp cut-off; inactive means mostly below about 17%
FBA Mtb inh: Mtb FBA enzyme inhibitors, primary screen, biochemical, fluorescence, strain H37Rv. Fructose-bisphosphate aldolase (Mycobacterium tuberculosis (strain ATCC 25618 / H37Rv)), …. purified M. tuberculosis FBA, fluorescence read-out. inhibition, % at 1 µM. 360,000 tested, 2.3% active; in the data active means inhibition above about 27%;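 further: 0% = vehicle and 100% = reference inhibitor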
GDH-TPI inh: GDH-TPI coupling enzyme inhibitors, primary screen, artefact control for M. tuberculosis FBA inhibitor project, biochemical, absorbance, full deck; GDH-TPI coupled enzyme counterscreen, NADH absorbance; inhibition, % at 4.8 µM; 360,000 tested, 1.2% active; in the data active means inhibition above about 30%;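 further: 0% = DMSO wells and 100% = wells lacking the enzyme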
Yp Topo-I inh: Yersinia pestis topoisomerase I inhibitors, primary screen, biochemical, cleavage product accumulation, plate reader, single point | Y. pestis Topo-I cleavage product accumulation | DNA topoisomerase I (Yersinia pestis CO92) | AID 504884, 2011 | activity, % at 10 µM | 360,000 tested, 0.064% active; in the data active means activity above about 50%, passing the limit was not always enough
PrPC surface inh: inhibitors of human cell surface prion protein PrPC, primary screen, cell-based, TR-FRET; Major prion protein (Homo sapiens), P04156; 370,000 tested, 0.43% active; inhibition, % at 13.8 µM; TR-FRET read-out; in the data active means inhibition above about 24%; further: 0% = median of the test wells and 100% = reference compound wells
PrPC TRFRET cf: confirmation of inhibitors of cell surface human prion protein, confirmation, cell-based, TR-FRET | inhibition, % at 13.8 µM | shares compounds with PrPC surface inh | cell surface PrPC level | 1,500 tested, 65% active; in the data active means inhibition above about 25%
LD9 tox: cytotoxicity in LD9 cells, cytotoxicity control for cell surface PrPc inhibitor project, cell-based, luminescence, high throughput; shares compounds with PrPC surface inh; luminescence viability; inhibition, % at 13.8 µM; 1,500 tested, 29% active; AID 743201, 2013; in the data active means inhibition above about 9.5%
The depositor's hits bear a star; nt = no result shown. This is a sample that favours compounds with a hit; in the whole collection about 3.8% have one here.

SMILES | PrP UTR inh | Mtb hypoxia inh | FBA Mtb inh | GDH-TPI inh | Yp Topo-I inh | PrPC surface inh | PrPC TRFRET cf | LD9 tox
COc1ccc(C2CC(=O)C=C3c4ccc(OC)cc4CCC32)cc1 (stereo unspecified) | nt | nt | 4 | 26 | -1 | -5 | nt | nt
CCOC(=O)c1cccc2c1-c1ccccc1C2=NO | nt | 1 | nt | nt | nt | nt | nt | nt
N#CC1c2ccccc2-n2nncc2CN1Cc1cc(Cl)cc(Cl)c1 (stereo unspecified) | 33 | nt | 3 | -2 | -1 | 68* | 91* | 98*
O=C(NCc1cccnc1)c1c(O)c2cccc3c2n(c1=O)CCC3 | 1 | 7 | 1 | 3 | 4 | 32* | 39* | -7
Cc1ccc(CN2CCSc3ccc(C(=O)NC4CCN(Cc5ccccc5)CC4)cc32)cc1 | -26 | 7 | 10 | 9 | -1 | 4 | nt | nt
CC(=O)N=c1sc2nc3ccccc3nc2n1N(C(C)=O)C(C)=O | -12 | 13 | 5 | 30 | 3 | 28* | 37* | 3
COc1ccc2ccccc2c1C=NNC(=S)NCCN1CCOCC1 | nt | -5 | nt | nt | nt | nt | nt | nt
CCOC(=O)Cc1csc(NC(=O)c2cc3c(s2)CCCC3)n1 | -33 | 2 | -1 | 31* | 5 | 30* | 25* | -5
O=C(O)c1cccc(Cn2c(Cl)c(C=NNC(=O)c3ccccc3)sc2=O)c1 | nt | 16 | nt | nt | nt | nt | nt | nt
O=C(COc1ccc2c3c(c(=O)oc2c1)CCC3)NCCCN1CCOCC1 | -23 | 7 | 15 | 12 | 1 | 1 | nt | nt
CN1CCN(c2ccccc2NC(=O)c2cc3c(s2)-c2ccccc2OC3)CC1 | nt | 14 | 4 | 5 | 5 | -1 | nt | nt
C=C1C(=O)OC2CC3(C)OC3C3OC3C3=CC(OC3=O)C12 (stereo unspecified) | nt | nt | 0 | 3 | 3 | 93* | 80* | 21*
COc1ccc(C2CC(=NO)C(C)(C)O2)cc1 (stereo unspecified) | nt | -7 | nt | nt | nt | nt | nt | nt
CC1CC(C)CC(C)C(O)C(C#N)=CC=CCC(C2CCCC2C(=O)O)OC(=O)CC(O)C(C)C1 (stereo unspecified) | 51 | nt | -2 | -2 | 4 | 87* | 98* | 51*
Cc1ccc(C)c(S(=O)(=O)N2CCN(C(C(=O)Nc3ccc(F)cc3)c3ccccc3)CC2)c1 (stereo unspecified) | -12 | -16 | 3 | 9 | 7 | -4 | nt | nt
Cc1ccsc1C=NNC(=O)Cc1ccc(Cl)cc1 | nt | 12 | nt | nt | nt | nt | nt | nt
COC(=O)N1C2CCCCC2=NN(c2ccccc2)N1C(=O)OC (stereo unspecified) | nt | nt | 0 | nt | nt | 29* | 5 | -2
CCOC(=O)CSc1nc(-c2ccccc2)nc2ccccc12 | 4 | 4 | 1 | 15 | -2 | 105* | 116* | 3
COc1cc(C(=O)N[C@@H](C)C(=O)N2CCC3(CC2)NCCc2[nH]cnc23)cc(OC)c1OC | -28 | 4 | 2 | -5 | -5 | 25* | 6 | 4
O=[N+]([O-])c1ccc(N2CCOCC2)c2c1no[n+]2[O-] | nt | nt | -6 | 16 | 10 | 29* | 45* | 98*
Cc1ccc(/C=N/Nc2nc3ccccc3[nH]2)s1 | -83 | nt | 1 | 39* | -14 | 27* | 10 | 5
O=C(CC1CC=CCCC(=O)OC(c2ccccc2)CNC1=O)NC(CO)Cc1ccccc1 (stereo unspecified) | nt | 8 | nt | nt | nt | nt | nt | nt
CC(=O)Nc1ccc(Nc2nc(-c3ccccc3)nc3ccccc23)cc1 | -17 | 2 | 1 | 12 | -7 | 30* | 18 | 17*
Cc1csc(NC(=O)c2cc3c(s2)CCCCC3)n1 | 49 | nt | -9 | 4 | -11 | 25* | 16 | 1
CC(C)(C)c1csc(NC(=O)Cn2cnc3ccccc3c2=O)n1 | -4 | nt | 0 | -1 | -10 | 35* | 25* | 1
SMILES | PrP UTR inh | Mtb hypoxia inh | FBA Mtb inh | GDH-TPI inh | Yp Topo-I inh | PrPC surface inh | PrPC TRFRET cf | LD9 tox
CCN1C(=O)C2(C(C(=O)c3cc4ccccc4o3)=C(O)C(=O)N2CCCN2CCOCC2)c2ccccc21 (stereo unspecified) | -16 | 11 | 2 | 7 | 15 | 72* | 99* | -8
Cc1cccc(/C=C(\c2nc3ccccc3[nH]2)S(=O)(=O)c2ccccc2)c1 | -29 | 2 | -3 | 2 | -1 | 25* | 17 | 22*
Cc1c(C=CC(=O)c2ccc(O)cc2)cnn1C | nt | 5 | nt | nt | nt | nt | nt | nt
CN(C)c1ccc(-[n+]2c(-c3ccccc3)cc(-c3ccccc3)cc2-c2ccccc2)cc1 | 28 | nt | -6 | 18 | 23 | 31* | 41* | 47*
O=C(c1cccc(OCc2ccccc2)c1)N1CCOCC1 | -18 | 10 | 2 | 0 | 6 | nt | nt | nt
O=C(CC1C(=O)N(C2CCCCC2)CC1Cc1ccccc1)Nc1ccccc1 (stereo unspecified) | nt | -1 | nt | nt | nt | nt | nt | nt
COC(=O)C1=C(C)N(Cc2ccccc2)C(=NCc2cc(OC)c(OC)c(OC)c2)NC1c1ccc(Br)cc1 (stereo unspecified) | nt | -12 | nt | nt | nt | nt | nt | nt
CC(=NNC(=O)c1ccc(-c2ccccc2)cc1)c1cccc(N)c1 | nt | 8 | nt | nt | nt | nt | nt | nt
Cc1cc(C)c([N+](=O)[O-])cc1-c1ccc(C=Nc2c(-c3ccco3)nc3ccccn23)o1 | nt | 13 | nt | nt | nt | nt | nt | nt
FC(F)(F)c1cccc(Cn2cnc(NC(=S)NCCc3ccccc3)n2)c1 | -24 | 4 | 0 | 4 | 3 | -3 | nt | nt
COc1ccc(NC(=O)c2c(N)no[n+]2[O-])cc1 | -18 | -2 | -2 | 20 | -1 | 26* | 25* | -7
CC=C(C)C(=O)OC1c2c(ccc3ccc(=O)oc23)OC(C)(C)C1OC(C)=O (stereo unspecified) | nt | 18 | nt | nt | nt | nt | nt | nt
CCc1ccc(C=NNC(=O)c2ccc(OC3CCCC3)cc2)s1 | nt | 15 | nt | nt | nt | nt | nt | nt
CC(C)N(C(=O)CON=Cc1cccc([N+](=O)[O-])c1)C(C)C | nt | 14 | nt | nt | nt | nt | nt | nt
O=C(NN=Cc1ccccc1[N+](=O)[O-])c1cnccn1 | nt | 11 | nt | nt | nt | nt | nt | nt
CC(=O)N(Cc1cc(=O)[nH]c2ccccc12)c1cccc(C)c1 | -26 | 17 | 5 | -3 | 6 | 24* | 30* | -3
Cn1ncc([N+](=O)[O-])c1C(=O)NN=Cc1c[nH]c2ccccc12 | nt | -18 | nt | nt | nt | nt | nt | nt
COc1cccc(C(NC(C)=O)c2ccc3cccnc3c2O)c1 (stereo unspecified) | 31 | nt | 3 | 5 | -1 | 41* | 33* | 44*
COc1cccc(C=NNC(=O)c2sc(N)nc2C)c1OC | nt | 4 | nt | nt | nt | nt | nt | nt
CC(=NNC(=O)c1ccc(Cl)cc1)c1ccc2[nH]ccc2c1 | nt | 4 | nt | nt | nt | nt | nt | nt
CC(=O)NC(c1ccc(C(C)C)cc1)c1ccc2cccnc2c1O (stereo unspecified) | 33 | nt | -6 | 1 | 12 | 26* | 28* | 22*

Screens from PubChem BioAssay.
